# Shown are actives, neighbours in structure and some others; about 2.4% of the full set was active somewhere.
# D2 ag-1 = Beta-Arrestin HTS for Positive Allosteric Modulators of the Human D2 Dopamine Receptor: Agonists; D(2) dopamine receptor (Homo sapiens), P14416; DiscoveRx PathHunter D2 beta-arrestin, luminescence, 90 min; 100% = 57 uM dopamine signal; activation, % (concentration not given with the values); actives 0.084% (n = 360,000); in the data active = activation above about 40%; inconclusive = between about 15% and that limit
# Target sequence (P14416 whole entry, looked up): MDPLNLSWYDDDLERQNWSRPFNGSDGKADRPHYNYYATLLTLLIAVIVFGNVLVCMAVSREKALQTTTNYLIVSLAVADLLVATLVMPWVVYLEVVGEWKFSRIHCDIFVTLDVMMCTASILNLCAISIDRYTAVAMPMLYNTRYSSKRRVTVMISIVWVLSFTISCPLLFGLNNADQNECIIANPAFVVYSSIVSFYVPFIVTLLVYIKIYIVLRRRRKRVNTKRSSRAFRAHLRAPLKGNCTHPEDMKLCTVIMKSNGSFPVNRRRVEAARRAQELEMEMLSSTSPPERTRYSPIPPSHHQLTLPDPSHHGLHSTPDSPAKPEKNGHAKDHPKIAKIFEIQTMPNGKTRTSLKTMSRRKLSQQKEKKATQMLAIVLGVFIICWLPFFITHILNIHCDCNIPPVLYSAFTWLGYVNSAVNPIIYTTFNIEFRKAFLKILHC
#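 Agonist mode: compounds alone added to overnight-plated D2 PathHunter cells for 90 min at 37 C, with 57 uM final dopamine (EC100) defining full response. Beta-arrestin recruitment detected by chemiluminescent reagent, read after 1 h at ambient temperature.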
# D2 PAM-1 = HTS Assay for Positive Allosteric Modulators of the Human D2 Dopamine Receptor: Primary Screen for Potentiators; D(2) dopamine receptor (Homo sapiens), P14416; HEK293 T-REx D2, calcium flux, EC20 dopamine potentiation; potentiation, % at 10 µM; actives 0.34% (n = 340,000);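 active = potentiation over 3 SD above the plate norm, cut at about 30% in these data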; also: 0% is about no effect
#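 Calcium flux readout, no-wash dye, 1 read/s. Inducible HEK293 Trex D2 line, overnight 30 C. Compound alone 180 s (agonist flags), then EC20 dopamine, another 180 s to score potentiation.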
# D2 antagonist = HTS Assay for Allosteric Antagonists of the Human D2 Dopamine Receptor: Primary Screen for Antagonists; AID 485344, 2010; actives 2% (n = 340,000); HEK293 TREx D2 cells, calcium flux, dopamine EC80; inhibition, % at 10 µM; D(2) dopamine receptor (Homo sapiens), P14416; in the data active = inhibition above about 30%; inactive = below that, where a call was filed; also: 0% is about no effect
#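 Measurement of antagonist activity uses fluorescent calcium dye in inducible HEK293 T-REx D2 cells: 10 s baseline, compound addition with 180 s read, EC80 dopamine addition with a further 180 s read.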
# D2 PAM-2 = Beta-Arrestin HTS for Positive Allosteric Modulators of the Human D2 Dopamine Receptor: Potentiators; DiscoveRx D2 beta-arrestin cells, luminescence, 90 min; 100% = 57 uM dopamine signal; potentiation, % (no concentration beside the values); actives 0.23% (n = 360,000); in the data active = potentiation above about 50%; inconclusive = mostly about 30% to 49%
#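 PathHunter D2 cells, attached overnight at 37 deg C, received compound in DMSO plus dopamine at EC20 (50 nM final) for 90 min at 37 deg C. Beta-arrestin recruitment was read as luminescence after 1 h with detection reagent at ambient temperature.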
# D2 ag-2 = HTS Assay for Allosteric Agonists of the Human D2 Dopamine Receptor: Primary Screen for Agonists. D(2) dopamine receptor (Homo sapiens), P14416. HEK293 T-REx D2 cells, calcium flux agonist mode. activation, % at 2 µM. actives 0.53% (n = 340,000);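 active = activation over 3 SD above normal in the single-dose calcium agonist read, cut at about 30% in these data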; also: 0% is about no effect
#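 Agonism scored from kinetic calcium signal (1 read/sec, 180 s) following compound pin transfer, after a 10 s baseline. Cells: HEK293 Trex line expressing inducible D2 receptor coupled to calcium, dye-loaded after overnight culture at 30 C.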
# Active calls of the source: *; ? = inconclusive; . = not tested or not shown; ! = a repeat was not active.
SMILES,D2 ag-1,D2 PAM-1,D2 antagonist,D2 PAM-2,D2 ag-2
O=C(NCC1c2ccccc2CCN1C(=O)CN1C(=O)c2ccccc2C1=O)C1CCCCC1 (stereo unspecified),-2,-5,30*,-10,0
COc1cc(/C=C2\SC(=Nc3ccc(O)cc3)NC2=O)cc(OC)c1O,0,-11,9,8,47*
Cc1ccc(CCNC(=O)c2ccc(CSCc3ccccc3Cl)o2)cc1,.,-15,.,.,1
Cc1[nH]nc2c1C1(CCOCC1)C(C#N)=C(N)O2,-5,-3,6,0,1
O=C(Cn1ccc(=O)[nH]c1=O)c1ccc([N+](=O)[O-])o1,47*,.,.,6,.
CN(C)C(=O)c1c(NC(=O)c2ccco2)sc2c1CCCCC2,-1,34*,35*,20,0
CCOC(=O)Cc1csc(NC(=O)CN2CCN(CC)CC2)n1,2,-1,-5,-5,0
O=C(NCCS(=O)(=O)N1CCCCCC1)c1ccc(F)cc1,-5,0,8,-3,1
CCOc1ccc(/C=C/c2nc(C#N)c(N3CCN(CC)CC3)o2)cc1,.,3,.,.,-2
Cc1nnc(NC(=O)c2ccc(S(=O)(=O)N3CC(C)CC(C)C3)cc2)o1 (stereo unspecified),-7,35*,-4,-8,0
Cc1ccc(C)c(NC(=O)COC(=O)c2cccc3c2C(=O)c2ccccc2C3=O)c1,?,-2,8,54*,-1
Cc1ccc(C(=O)O/N=C(\N)Cc2cccs2)cc1[N+](=O)[O-],?,11,5,29,0
CCc1nn(CC(=O)N(CC)Cc2ccccc2)c(=O)c2cc3occc3n12,.,1,.,.,.
COc1ccc(/C=C/C(=O)NC(=S)NNC(=O)c2c(-c3ccccc3)noc2C)cc1,-9,5,-4,-39,6
Cc1ccc(NC(=O)Cn2ccsc2=N)cc1S(=O)(=O)N(C)C,-3,-24,36*,-15,0
CCCS(=O)(=O)N1CCC(C(=O)NCCOC)CC1,.,-16,.,.,0
Cc1ccc(Cl)cc1N1CCN(c2nc3ccccc3c3nc(-c4cccnc4)nn23)CC1,.,-4,.,.,-1
Cc1nc(Nc2ccc(S(N)(=O)=O)cc2)oc1C,-3,49*,1,10,1
O=C(CCSCc1cnn(-c2ccccc2)c1-n1cccc1)NCc1ccccc1F,.,6,.,.,2
Cc1ccc(C)c(S(=O)(=O)N2CCN(c3ncccn3)CC2)c1,3,4,.,-6,.
O=[N+]([O-])c1ccc(C=CC=Cc2ccccc2)cc1,1,.,.,-4,.
CC1CCCC(C)N1C(=O)CSc1nnc(C2CCCCC2)o1 (stereo unspecified),-5,-8,90*,-17,0
CC1CCCN(CCCNC(=O)C2CCCN(c3ncnc4c3nc3n4CCCCC3)C2)C1 (stereo unspecified),-2,-2,-3,-17,0
COc1ccc(NC(=O)CN(C)C(=O)CCSc2ccc(F)cc2)cc1,-4,18,34*,-34,0
CC(C)N(Cc1ccccc1)C(=O)C1CCCN(c2ncnc3onc(-c4ccc(F)cc4)c23)C1 (stereo unspecified),.,3,.,.,-1
CC1(C)CC(=O)C/C(=N/Nc2nc3ccccc3s2)C1,-3,7,36*,-3,1
CCOc1ccc(-n2c(=O)c3c(C)c(C)sc3n(CC(=O)c3ccccc3)c2=O)cc1,.,6,.,.,1
O=C(c1ccco1)N1CCN(Cc2ccc(F)cc2)CC1,44*,-17,58*,?,81*
Cn1c(CN2CCN(CC#N)CC2)c(C#N)c2ccccc21,0,-3,-13,-12,0

# Screens from PubChem BioAssay.
